Results published in PubChem BioAssay (NCI).
This is part of a sample that, as a whole, favours compounds with a hit. Of some 79,000 tested, about 15% had one in any assay. Unmarked numbers belong to inactive results. Calls of active or inactive are those of the source. Rule as the data show it: active = growth inhibition above about 70%; inactive = the rest.

How the values were obtained:
[1] = NCI Yeast Anticancer Drug Screen. Data for the wt1 strain (AID 149);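 also: 0% = growth of vehicle-treated wt1 cultures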; conditions: S. cerevisiae wt1 strain (SPY 50644) growth inhibition, active compounds read high
Procedure, shortened: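 Growth inhibition read against vehicle controls after compound exposure of the wt1 yeast strain.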

[2] = NCI Yeast Anticancer Drug Screen. Data for the rad50EPP+ strain (AID 151);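 also: 0% = growth of vehicle-treated control cultures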; conditions: S. cerevisiae rad50 mutant strain, active compounds read high
Procedure, shortened: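 Measured: growth inhibition of rad50EPP+ yeast. Reference: vehicle-treated controls. Screen uses strains with defined genetic alterations in DNA damage repair or cell cycle control.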

[3] = NCI Yeast Anticancer Drug Screen. Data for the mgt1 strain (AID 153); conditions: S. cerevisiae mgt1 mutant growth inhibition, active compounds read high
Procedure, shortened: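 Compounds were applied to mgt1 mutant yeast, and growth was then compared against vehicle-treated control cultures to give percent inhibition.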

[4] = NCI Yeast Anticancer Drug Screen. Data for the rad50 strain (AID 155);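 also: 0% = growth of vehicle-only cultures of the same strain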; conditions: S. cerevisiae rad50 strain growth inhibition, active compounds read high
Procedure, shortened: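 Readout: growth inhibition relative to vehicle-treated cultures. Compound exposure was carried out in a genetically defined yeast strain deficient in DNA damage repair.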

[5] = NCI Yeast Anticancer Drug Screen. Data for the mec2-1 strain (AID 157); conditions: S. cerevisiae mec2-1 strain, active compounds read high
Procedure, shortened: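 Compounds were applied to mec2-1 yeast cells. Their growth was then compared with that of vehicle-treated cultures to give growth inhibition.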

[6] = NCI Yeast Anticancer Drug Screen. Data for the rad14 strain (AID 159);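 also: 0% = growth of vehicle-treated control cultures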; conditions: S. cerevisiae rad14 strain growth inhibition, active compounds read high
Procedure, shortened: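 Growth inhibition vs vehicle controls; genetically altered yeast strain (DNA damage repair defect) treated with test compounds.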

[7] = NCI Yeast Anticancer Drug Screen. Data for the sgs1 mgt1 strain (AID 161);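 also: 0% = growth of cultures given vehicle only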; conditions: S. cerevisiae sgs1 mgt1 strain, active compounds read high
Procedure, shortened: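 This yeast growth screen uses a strain with defined DNA-repair lesions; compound-treated growth is compared with vehicle-treated growth.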

[8] = NCI Yeast Anticancer Drug Screen. Data for the CLN2oe strain (AID 163);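 also: 0% = growth of vehicle-only control cultures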; conditions: S. cerevisiae CLN2oe strain, active compounds read high
Procedure, shortened: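 Cells of an engineered yeast line with disturbed cell-cycle regulation are treated with compound. Inhibition of growth is then calculated relative to the vehicle-treated reference.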

[9] = NCI Yeast Anticancer Drug Screen. Data for the cln2 rad14 strain (AID 165);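 also: 0% = growth equal to vehicle treated cultures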; conditions: S. cerevisiae cln2 rad14 strain, active compounds read high
Procedure, shortened: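 Strain: cln2 rad14 yeast, altered in cell cycle control and DNA damage repair. Read-out: growth inhibition vs vehicle.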

[10] = NCI Yeast Anticancer Drug Screen. Data for the bub3 strain (AID 167); conditions: S. cerevisiae bub3 mutant strain, active compounds read high
Procedure, shortened: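 Readout: yeast growth inhibition, expressed relative to vehicle-only wells. The test organism is a mutant strain from a panel with lesions in DNA repair or checkpoint genes.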

[11] = NCI Yeast Anticancer Drug Screen. Data for the wt2 strain (AID 169);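 also: 0% = growth of vehicle-treated yeast cultures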; conditions: S. cerevisiae wt2 strain growth inhibition, active compounds read high
Procedure, shortened: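 Growth of compound-treated yeast is measured and expressed as inhibition relative to vehicle-only controls.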

[12] = NCI Yeast Anticancer Drug Screen. Data for the mlh1 strain (AID 171);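 also: 0% = growth of vehicle-treated control cultures of the same strain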; conditions: S. cerevisiae mlh1 strain growth inhibition, active compounds read high
Procedure, shortened: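 Test agents were incubated with yeast bearing a defined DNA damage repair or cell cycle control alteration; values are growth inhibition normalised to vehicle-treated cultures.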

[13] = NCI Yeast Anticancer Drug Screen. Data for the sgs1 strain (AID 173);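 also: 0% = growth of vehicle-only control cultures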; conditions: S. cerevisiae sgs1 mutant, active compounds read high
Procedure, shortened: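 Strain with an altered DNA repair or cell cycle pathway exposed to compound. Growth then measured. Value = inhibition versus vehicle control.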

[14] = NCI Yeast Anticancer Drug Screen. Data for the mlh1 rad18 strain (AID 175); conditions: S. cerevisiae mlh1 rad18 strain growth inhibition, active compounds read high
Procedure, shortened: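 A repair-deficient yeast strain is exposed to test compound, and growth is scored relative to vehicle-treated controls.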

[15] = NCI Yeast Anticancer Drug Screen. Data for the rad18 strain (AID 177); conditions: S. cerevisiae rad18 mutant growth inhibition, active compounds read high
Procedure, shortened: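 DNA-repair-defective yeast; compound treatment; growth inhibition scored against vehicle.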

[16] = NCI Yeast Anticancer Drug Screen. Data for the rad52 strain (AID 147);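 also: 0% = growth of vehicle-treated control cultures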; conditions: S. cerevisiae rad52 mutant growth inhibition, active compounds read high
Procedure, shortened: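 Growth of repair-deficient yeast cells was compared between compound-treated and vehicle-treated cultures to give percent inhibition.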

[17] = at 5.0 µM (retest, dose inferred, filed as 0.5)
[18] = at 50.0 µM (retest, dose inferred, filed as 5.0)

COC(=O)C(F)C(Br)C(=O)OC (stereo not given)
growth inhibition ([1]; at 1.2 µM): -3%
growth inhibition ([1]; at 3.7 µM): 74% (active)
growth inhibition ([1]; at 11.0 µM): 97% (active)
growth inhibition ([1]; at 33.0 µM): 98% (active)
growth inhibition ([1]; at 100.0 µM): 99% (active)
growth inhibition ([2]; at 1.2 µM): 28%
growth inhibition ([2]; at 3.7 µM): 90% (active)
growth inhibition ([2]; at 11.0 µM): 97% (active)
growth inhibition ([2]; at 33.0 µM): 98% (active)
growth inhibition ([2]; at 100.0 µM): 97% (active)
growth inhibition ([3]; at 1.2 µM): 16%
growth inhibition ([3]; at 3.7 µM): 82% (active)
growth inhibition ([3]; at 11.0 µM): 98% (active)
growth inhibition ([3]; at 33.0 µM): 99% (active)
growth inhibition ([3]; at 100.0 µM): 99% (active)
growth inhibition ([4]; at 1.2 µM): -5%
growth inhibition ([4]; at 3.7 µM): 60%
growth inhibition [4, 17]: 88% (active)
growth inhibition ([4]; at 11.0 µM): 96% (active)
growth inhibition ([4]; at 33.0 µM): 98% (active)
growth inhibition [4, 18]: 99% (active)
growth inhibition ([4]; at 50.0 µM): 90.8% (active)
growth inhibition ([4]; at 100.0 µM): 98% (active)
growth inhibition ([5]; at 1.2 µM): 20%
growth inhibition ([5]; at 3.7 µM): 73% (active)
growth inhibition [5, 17]: 93% (active)
growth inhibition ([5]; at 11.0 µM): 95% (active)
growth inhibition ([5]; at 33.0 µM): 98% (active)
growth inhibition [5, 18]: 100% (active)
growth inhibition ([5]; at 50.0 µM): 93% (active)
growth inhibition ([5]; at 100.0 µM): 99% (active)
growth inhibition ([6]; at 1.2 µM): 5%
growth inhibition ([6]; at 3.7 µM): 67%
growth inhibition ([6]; at 11.0 µM): 93% (active)
growth inhibition ([6]; at 33.0 µM): 97% (active)
growth inhibition ([6]; at 100.0 µM): 96% (active)
growth inhibition [7, 17]: 8%
growth inhibition [7, 18]: 12%
growth inhibition ([7]; at 50.0 µM): 92.5% (active)
growth inhibition ([8]; at 1.2 µM): 43%
growth inhibition ([8]; at 3.7 µM): 91% (active)
growth inhibition ([8]; at 11.0 µM): 97% (active)
growth inhibition ([8]; at 33.0 µM): 98% (active)
growth inhibition ([8]; at 100.0 µM): 100% (active)
growth inhibition [9, 17]: 5%
growth inhibition [9, 18]: -42%
growth inhibition ([9]; at 50.0 µM): 84.2% (active)
growth inhibition ([10]; at 1.2 µM): 64%
growth inhibition ([10]; at 3.7 µM): 94% (active)
growth inhibition [10, 17]: 11%
growth inhibition ([10]; at 11.0 µM): 98% (active)
growth inhibition ([10]; at 33.0 µM): 99% (active)
growth inhibition [10, 18]: -21%
growth inhibition ([10]; at 50.0 µM): 91.4% (active)
growth inhibition ([10]; at 100.0 µM): 97% (active)
growth inhibition ([11]; at 1.2 µM): 55%
growth inhibition ([11]; at 3.7 µM): 95% (active)
growth inhibition ([11]; at 11.0 µM): 98% (active)
growth inhibition ([11]; at 33.0 µM): 99% (active)
growth inhibition ([11]; at 100.0 µM): 100% (active)
growth inhibition ([12]; at 1.2 µM): 66%
growth inhibition ([12]; at 3.7 µM): 96% (active)
growth inhibition ([12]; at 11.0 µM): 98% (active)
growth inhibition ([12]; at 33.0 µM): 99% (active)
growth inhibition ([12]; at 100.0 µM): 99% (active)
growth inhibition ([13]; at 1.2 µM): 48%
growth inhibition ([13]; at 3.7 µM): 95% (active)
growth inhibition ([13]; at 11.0 µM): 98% (active)
growth inhibition ([13]; at 33.0 µM): 99% (active)
growth inhibition ([13]; at 100.0 µM): 99% (active)
growth inhibition [14, 17]: 94% (active)
growth inhibition [14, 18]: 98% (active)
growth inhibition ([14]; at 50.0 µM): 90% (active)
growth inhibition ([15]; at 1.2 µM): 29%
growth inhibition ([15]; at 3.7 µM): 88% (active)
growth inhibition ([15]; at 11.0 µM): 98% (active)
growth inhibition ([15]; at 33.0 µM): 92% (active)
growth inhibition ([15]; at 100.0 µM): 98% (active)

O=[N+]([O-])c1ccc(N2CCC(CCCC3CCN(c4ccc([N+](=O)[O-])cc4[N+](=O)[O-])CC3)CC2)c([N+](=O)[O-])c1
growth inhibition ([16]; at 1.2 µM): -24%
growth inhibition ([16]; at 3.7 µM): -17%
growth inhibition ([16]; at 11.0 µM): -7%
growth inhibition ([16]; at 33.0 µM): 0%
growth inhibition ([16]; at 100.0 µM): 20%
growth inhibition ([2]; at 1.2 µM): -6%
growth inhibition ([2]; at 3.7 µM): -14%
growth inhibition ([2]; at 11.0 µM): -17%
growth inhibition ([2]; at 33.0 µM): -4%
growth inhibition ([2]; at 100.0 µM): 18%
growth inhibition ([3]; at 1.2 µM): -18%
growth inhibition ([3]; at 3.7 µM): -4%
growth inhibition ([3]; at 11.0 µM): 0%
growth inhibition ([3]; at 33.0 µM): 10%
growth inhibition ([3]; at 100.0 µM): 77% (active)
growth inhibition ([4]; at 1.2 µM): 7%
growth inhibition ([4]; at 3.7 µM): 1%
growth inhibition [4, 17]: 98% (active)
growth inhibition ([4]; at 11.0 µM): 4%
growth inhibition ([4]; at 33.0 µM): 12%
growth inhibition [4, 18]: 99% (active)
growth inhibition ([4]; at 50.0 µM): 75% (active)
growth inhibition ([4]; at 100.0 µM): 31%
growth inhibition ([5]; at 1.2 µM): -35%
growth inhibition ([5]; at 3.7 µM): -27%
growth inhibition [5, 17]: 99% (active)
growth inhibition ([5]; at 11.0 µM): -22%
growth inhibition ([5]; at 33.0 µM): -20%
growth inhibition [5, 18]: 99% (active)
growth inhibition ([5]; at 50.0 µM): 48.5%
growth inhibition ([5]; at 100.0 µM): -8%
growth inhibition ([6]; at 1.2 µM): -32%
growth inhibition ([6]; at 3.7 µM): -27%
growth inhibition ([6]; at 11.0 µM): -13%
growth inhibition ([6]; at 33.0 µM): -16%
growth inhibition ([6]; at 100.0 µM): 19%
growth inhibition [7, 17]: -41%
growth inhibition [7, 18]: 51%
growth inhibition ([7]; at 50.0 µM): 87.5% (active)
growth inhibition ([11]; at 1.2 µM): -15%
growth inhibition ([11]; at 3.7 µM): -21%
growth inhibition ([11]; at 11.0 µM): -9%
growth inhibition ([11]; at 33.0 µM): 8%
growth inhibition ([11]; at 100.0 µM): 39%
growth inhibition ([12]; at 1.2 µM): -19%
growth inhibition ([12]; at 3.7 µM): -25%
growth inhibition ([12]; at 11.0 µM): -21%
growth inhibition ([12]; at 33.0 µM): -24%
growth inhibition ([12]; at 100.0 µM): 32%
growth inhibition ([13]; at 1.2 µM): -24%
growth inhibition ([13]; at 3.7 µM): -17%
growth inhibition ([13]; at 11.0 µM): -15%
growth inhibition ([13]; at 33.0 µM): 21%
growth inhibition ([13]; at 100.0 µM): 52%
growth inhibition [14, 17]: 99% (active)
growth inhibition [14, 18]: 99% (active)
growth inhibition ([14]; at 50.0 µM): 68.3%
growth inhibition ([15]; at 1.2 µM): -24%
growth inhibition ([15]; at 3.7 µM): -25%
growth inhibition ([15]; at 11.0 µM): -14%
growth inhibition ([15]; at 33.0 µM): -5%
growth inhibition ([15]; at 100.0 µM): 4%

O=C(O)C1C2CCC(C2)C1c1ccccc1 (stereo not given)
growth inhibition ([16]; at 1.2 µM): -1%
growth inhibition ([16]; at 3.7 µM): -3%
growth inhibition ([16]; at 11.0 µM): -6%
growth inhibition ([16]; at 33.0 µM): -3%
growth inhibition ([16]; at 100.0 µM): 20%
growth inhibition ([1]; at 1.2 µM): -1%
growth inhibition ([1]; at 3.7 µM): -2%
growth inhibition ([1]; at 11.0 µM): -4%
growth inhibition ([1]; at 33.0 µM): -1%
growth inhibition ([1]; at 100.0 µM): 26%
growth inhibition ([3]; at 1.2 µM): -1%
growth inhibition ([3]; at 3.7 µM): -1%
growth inhibition ([3]; at 11.0 µM): -4%
growth inhibition ([3]; at 33.0 µM): -5%
growth inhibition ([3]; at 100.0 µM): 31%
growth inhibition ([4]; at 1.2 µM): -10%
growth inhibition ([4]; at 3.7 µM): -51%
growth inhibition [4, 17]: -2%
growth inhibition ([4]; at 11.0 µM): 2%
growth inhibition ([4]; at 33.0 µM): -3%
growth inhibition [4, 18]: 10%
growth inhibition ([4]; at 50.0 µM): 19.4%
growth inhibition ([4]; at 100.0 µM): 34%
growth inhibition ([5]; at 1.2 µM): -1%
growth inhibition ([5]; at 3.7 µM): -4%
growth inhibition [5, 17]: -8%
growth inhibition ([5]; at 11.0 µM): -7%
growth inhibition ([5]; at 33.0 µM): -1%
growth inhibition [5, 18]: 8%
growth inhibition ([5]; at 50.0 µM): 14.4%
